FMDV RLuc = FMDV antiviral activity by Renilla signal. FMDV replicon cells, Renilla luciferase signal. Potency, µM (top dose mostly 57.5 µM), actives largely listed as inhibitors. 120,000 compounds, 0.32% hits; also: nearly all actives have a fitted effect of over 55% in size
FMDV FLuc = shows antiviral activity against foot and mouth disease virus; FMDV antiviral cell assay, firefly luciferase signal; 120,000 compounds, 0.23% hits; Potency, µM (series often up to 57.5 µM), actives largely listed as inhibitors; also: nearly all actives have a fitted effect of over 60% in size
Hits are given with their value; n = inactive; u = inconclusive; ! = not active in a repeat; [ ] = dose if it differs, or a comment. Shown are actives, neighbours in structure and some others; about 0.45% of the full set was active somewhere. Calls follow the shape of the full dose curve.

SMILES | FMDV RLuc | FMDV FLuc
CCC[N+]1(CC#CCC(c2ccccc2)c2ccccc2)CCCCC1 | 4µM | u
CC(C)(C)c1ccc2c(c1)OCCOCCOCCOCCO2 | n | n
CCc1ccccc1NC(=O)c1ccc(Cn2nc(N3CCN(c4ccccc4)CC3)ccc2=O)o1 | 32µM | u
Cc1ccccc1OCCNC(=O)c1cc(=O)c2ccccc2o1 | n | n
CC1(C)C2CCC1(C)C(OC(=O)C[N+]1(C)CCOCC1)C2 (stereo not given) | n | n
Cn1nc(CC(=O)Nc2ccc(Cl)cc2)c2ccccc2c1=O | 2.8µM | u
O=C(NCc1ccccc1)c1ccccc1CSc1nc2ccccc2o1 | n | n
Cc1ccc(NCc2nc3ccccc3n2CCOc2ccccc2C)cc1 | n | n
O=C(c1cccs1)c1cn(CCOc2ccccc2F)c2ccccc12 | n | n
O=S(=O)(Nc1cccc(C(F)(F)F)c1)c1ccc(-c2cnc(C3CC3)o2)cc1 | n | u
O=C(CSc1nncn1-c1ccccc1)Nc1cccc(S(=O)(=O)N2CCCCC2)c1 | n | n
COc1ccc(Nc2nc3ccccc3nc2NS(=O)(=O)c2cccc(Cl)c2)cc1 | n | n
Cc1c(O)ccc2c(CN3CCN(Cc4cccc(C(F)(F)F)c4)CC3)cc(=O)oc12 | n | n
Cc1cccc(-c2nc(C#N)c(N3CCN(C(=O)c4ccc(F)cc4)CC3)o2)c1 | n | n
CCOC(=O)CCc1c(C)[nH]n(-c2nc3ccccc3[nH]2)c1=O | n | n
COc1ccc(NC(=O)c2ccccc2Cl)c2cccnc12 | n | n
COc1ccc(NC(=O)c2c(NCc3cccs3)sc3c2CCCC3)cc1 | 8.9µM | n
CC(C)CNC(=O)c1cc2cc(N(C)S(C)(=O)=O)ccc2s1 | u | n
CCc1nc2ccccc2n1CCCCOc1ccccc1C | u | 11µM
CCCCCn1c(=N)n(CC(O)COc2cccc(C)c2)c2ccccc21 (stereo not given) | 25µM | u
Cc1ccc(Cl)cc1-n1ncc2c(NC3CCCCC3)ncnc21 | 25.1µM! | u
Cc1ccc(CN(C)Cc2cc(=O)oc3ccc(C)cc23)cc1 | n | n
CC(C)N(Cc1ccccc1)C(=O)c1cc2ccc3cccnc3c2[nH]1 | 8.9µM | 25µM
COC(=O)C1(NC(=O)COc2cc(Cl)ccc2Cl)CCCCCC1 | 5µM | u
O=C(Nc1ccc(S(=O)(=O)N2CCCCC2c2cccnc2)cc1)c1ccc(Br)cc1 (stereo not given) | u | 25µM
SMILES | FMDV RLuc | FMDV FLuc
COc1nc(C(=O)NC2(c3ccccc3)CCC2)cc2ccccc12 | 4.5µM | u
O=C(O)CSCc1ccc(F)cc1 | n | n
COc1ccc(C(=O)Nc2ccc3c(c2)N(C2CCCC2)C(=O)c2ccccc2S3)cc1OC | 10µM | u
CCOc1ccc(-c2cc(C(=O)O)c3ccccc3n2)cc1 | u | n
CC(C)c1ccc(NC(=O)CSc2nc(=O)n(Cc3cccnc3)c3c2CCC3)cc1 | 8.9µM | u
CCCCn1nc(C(=O)NCC(=O)Nc2ccc(Br)cc2C)c2ccccc2c1=O | n | n
COc1ccc(N(Cc2cc(CN3CCOCC3)cs2)S(=O)(=O)c2cc(C)cc(C)c2)cc1 | n | 25.1µM
COc1cc(NS(=O)(=O)c2ccc(C)cc2)cc2sc(NC(=O)c3ccccc3)nc12 | n | n
CC(C)(C)c1ccc2c(c1)OCCOCCOc1cc(C(C)(C)C)ccc1OCCOCCO2 | 18µM | 28µM
CCOc1ccc(C(=O)Nc2ccc3c(c2)N(C(C)=O)CCC3)cc1OCC | n | u
CCCn1ccc2c(OCC(=O)NCc3ccc(C)cc3)cccc2c1=O | n | n
CCOc1ccc(-c2nnc(SCC(=O)Oc3ccccc3)o2)cc1 | n | 3.5µM
O=C(NC1CC1)c1cccc(NS(=O)(=O)c2ccc(Cl)cc2C(F)(F)F)c1 | n | n
COc1ccc(OC(=O)CSc2nnc(-c3ccc(F)cc3)o2)cc1 | n | n
COc1ccc(C(=O)Nc2nnc(SCc3cc(=O)c4cc(C)cc(C)c4[nH]3)s2)cc1 | n | n
CCc1nc2ccccc2c(C(=O)OCC(=O)NC(N)=O)c1C | n | n
CCN(c1ccc2sc(C(=O)NCCC(C)C)cc2c1)S(C)(=O)=O | 25µM | u
Cc1ccc(OCCn2cc(C(=O)C3CC3)c3ccccc32)cc1 | n | n
CCC(=O)N(C)CCCNC(=O)c1nc2ccccc2c(=O)[nH]1 | n | n
O=S(=O)(c1ccc(-c2csc(Nc3ccc(F)cc3)n2)cc1)N1CCCCC1 | n | n
Cc1nc(N2CCC(C(=O)Nc3cccc(Cl)c3C)CC2)c2c(C)c(C)oc2n1 | n | n
C(#CCN1CCOCC1)CC(c1ccccc1)c1ccccc1 | n | n
Cn1nc(CC(=O)Nc2ccc(F)cc2Cl)c2ccccc2c1=O | 7.1µM | u
CN(C)c1ccc(N=C=S)cc1 | n | n
CNc1nc(-c2c(C(=O)OC)c(C)n(C3CC3)c2C)cs1 | n | n
Cc1cc(C(=O)Cn2c(Cl)nc3c2c(=O)n(C)c(=O)n3C)c(C)n1C | n | n
CCCNc1ncnc2onc(C)c12 | n | n
Cc1c(O)ccc2c(CN3CCN(c4cccc(C(F)(F)F)c4)CC3)cc(=O)oc12 | 13µM | 13µM
COc1ccccc1NS(=O)(=O)c1cc(NC(=O)c2n[nH]c3ccccc23)ccc1Cl | n | u
